# Assay results: ChEMBL document CHEMBL3988442, “University of Dundee, Small-Polar-MMV Screening Library” (2021)
# For some assays here: Measured potencies and affinities stand elsewhere.
# Assays:
# Parameters in all cases: scale not given: direction of the effect not stated beside the values
# [1] = molecular target: Protein translocase subunit SecA (Escherichia coli (strain K12)) (UniProt P10408); test: Assay to Identify E. coli SecA ATPase Inhibitors; format: functional; conditions: 30 µM
# [2] = molecular target: T1, Ubiquitin-activating enzyme e1, putative (Leishmania donovani (strain BPK282A1)) (UniProt E9BSI1); test: Leishmania donovani Ubiquitin Activating Enzyme (LdE1); format: functional; conditions: 30 µM
# T1 sequence (whole entry): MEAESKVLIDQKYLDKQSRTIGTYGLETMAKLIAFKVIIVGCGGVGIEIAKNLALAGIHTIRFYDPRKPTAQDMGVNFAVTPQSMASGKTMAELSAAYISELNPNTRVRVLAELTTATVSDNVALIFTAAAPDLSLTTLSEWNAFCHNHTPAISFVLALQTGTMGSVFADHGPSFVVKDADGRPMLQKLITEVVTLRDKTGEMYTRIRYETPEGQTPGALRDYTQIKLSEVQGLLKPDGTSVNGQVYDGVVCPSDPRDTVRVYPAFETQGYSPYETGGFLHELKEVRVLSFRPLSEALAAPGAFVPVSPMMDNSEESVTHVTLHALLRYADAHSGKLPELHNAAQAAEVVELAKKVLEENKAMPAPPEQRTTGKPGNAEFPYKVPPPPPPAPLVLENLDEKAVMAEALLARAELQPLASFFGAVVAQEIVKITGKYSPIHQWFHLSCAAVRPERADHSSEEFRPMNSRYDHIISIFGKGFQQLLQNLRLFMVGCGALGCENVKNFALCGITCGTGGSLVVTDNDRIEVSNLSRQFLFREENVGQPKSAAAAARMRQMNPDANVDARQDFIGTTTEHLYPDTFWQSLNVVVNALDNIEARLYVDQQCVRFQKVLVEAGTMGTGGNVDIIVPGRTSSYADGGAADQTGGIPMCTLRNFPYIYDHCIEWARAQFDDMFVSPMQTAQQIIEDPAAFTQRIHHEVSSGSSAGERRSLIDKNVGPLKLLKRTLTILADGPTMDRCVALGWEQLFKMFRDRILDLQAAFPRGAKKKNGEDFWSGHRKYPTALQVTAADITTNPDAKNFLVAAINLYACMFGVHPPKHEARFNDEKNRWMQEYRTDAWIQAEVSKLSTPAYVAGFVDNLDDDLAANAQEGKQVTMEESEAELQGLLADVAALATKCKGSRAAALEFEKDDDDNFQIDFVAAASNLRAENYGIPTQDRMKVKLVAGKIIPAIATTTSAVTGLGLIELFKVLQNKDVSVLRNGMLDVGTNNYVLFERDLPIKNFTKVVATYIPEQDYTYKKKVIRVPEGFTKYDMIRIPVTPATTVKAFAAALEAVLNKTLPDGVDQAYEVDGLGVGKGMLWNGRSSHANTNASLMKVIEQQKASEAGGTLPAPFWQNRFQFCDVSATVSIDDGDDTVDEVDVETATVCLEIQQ
# [3] = molecular target: AMP-activated protein kinase, AMPK (Homo sapiens) (UniProt P54646+O43741+P54619+Q9UGJ0+Q9Y478+Q13131+Q9UGI9); test: AMP-dependent Kinase enzyme assay. An in vitro enzyme assay that detects ADP turnover that is directly proportional to AMPK activity. This uses naive AMPK that is activated during the assay with MK-8722; format: functional; conditions: 30 µM
# [4] = molecular target: Sialic acid-binding Ig-like lectin 9 (Homo sapiens) (UniProt Q9Y336); test: Hs-Siglec9 ALPHAscreen SOP 20170721; conditions: 10 µM
# Trypanosoma cruzi = test: Trypanosoma cruzi phosphomannomutase and mannose-1-phosphate guanylyltransferase assay; format: functional; conditions: 10 µM
# [5] = molecular target: T2, Arginase-2, mitochondrial (Homo sapiens) (UniProt P78540); test: in vitro enzyme assay to detect the production of urea directly proportional to the activity of Arginase II; format: functional; conditions: 33.3 µM; also: in the data most compounds retested in dose-response had high values
# T2 sequence (whole entry): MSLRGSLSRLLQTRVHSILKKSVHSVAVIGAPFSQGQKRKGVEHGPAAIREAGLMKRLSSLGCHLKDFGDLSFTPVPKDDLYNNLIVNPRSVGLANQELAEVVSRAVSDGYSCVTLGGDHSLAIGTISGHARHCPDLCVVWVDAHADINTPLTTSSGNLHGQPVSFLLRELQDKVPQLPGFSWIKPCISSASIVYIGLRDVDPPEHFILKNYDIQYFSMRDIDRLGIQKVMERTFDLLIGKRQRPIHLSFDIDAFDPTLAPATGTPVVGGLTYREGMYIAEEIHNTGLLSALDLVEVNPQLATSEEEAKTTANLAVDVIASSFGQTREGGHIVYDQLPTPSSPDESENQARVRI
# [6] = molecular target: T3, Proteasome subunit beta (Trypanosoma cruzi) (UniProt O96673); test: Trypanosoma cruzi proteasome chymotrypsin-like activity (TcProtChymo) assay.; also: in the data most compounds retested in dose-response had high values; format: functional; conditions: 9.37 µM
# T3 sequence (whole entry): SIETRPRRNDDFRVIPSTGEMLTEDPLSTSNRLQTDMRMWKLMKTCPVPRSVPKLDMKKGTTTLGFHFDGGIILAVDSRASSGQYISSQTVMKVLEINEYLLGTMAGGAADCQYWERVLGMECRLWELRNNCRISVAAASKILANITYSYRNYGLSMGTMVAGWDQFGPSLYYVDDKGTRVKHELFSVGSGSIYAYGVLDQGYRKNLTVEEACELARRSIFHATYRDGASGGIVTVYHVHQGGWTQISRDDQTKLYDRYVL
# Homo sapiens = species on record: Homo sapiens; test: To identify inhibition of the IFN signalling (Jak-Stat) pathway via expression of an eGFP reporter gene under the control of an IFN-stimulated response element (ISRE) containing MxA promoter.; format: functional; conditions: 30 µM
# [7] = molecular target: T4, Tyrosyl-tRNA synthetase, putative (Trypanosoma cruzi (strain CL Brener)) (UniProt Q4DSP6); test: Trypanosoma cruzi tyrosyl tRNA synthetase (TcYRS) _High Tyrosine SOP; format: functional; conditions: 30 µM; also: in the data most compounds retested in dose-response had high values
# T4 sequence (whole entry): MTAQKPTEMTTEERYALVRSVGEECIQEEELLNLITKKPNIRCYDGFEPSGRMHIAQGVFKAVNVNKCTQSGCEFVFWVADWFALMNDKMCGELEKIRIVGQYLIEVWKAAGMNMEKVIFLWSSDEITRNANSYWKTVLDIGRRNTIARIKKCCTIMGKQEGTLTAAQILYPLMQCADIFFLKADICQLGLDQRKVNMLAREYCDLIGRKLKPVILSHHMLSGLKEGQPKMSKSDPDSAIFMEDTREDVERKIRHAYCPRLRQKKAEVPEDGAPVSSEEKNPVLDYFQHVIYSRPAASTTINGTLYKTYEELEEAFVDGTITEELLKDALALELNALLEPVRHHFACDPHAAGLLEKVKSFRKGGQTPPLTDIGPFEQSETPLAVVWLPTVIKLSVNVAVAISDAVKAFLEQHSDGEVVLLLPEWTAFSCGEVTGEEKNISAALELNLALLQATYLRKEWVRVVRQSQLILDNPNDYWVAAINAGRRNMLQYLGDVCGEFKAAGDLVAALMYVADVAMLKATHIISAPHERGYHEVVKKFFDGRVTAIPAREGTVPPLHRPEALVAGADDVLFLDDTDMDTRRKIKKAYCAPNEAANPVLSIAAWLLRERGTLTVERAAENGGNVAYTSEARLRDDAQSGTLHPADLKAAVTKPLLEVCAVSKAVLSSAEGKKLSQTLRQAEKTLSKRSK
# [8] = molecular target: T4, Tyrosyl-tRNA synthetase, putative (Trypanosoma cruzi (strain CL Brener)); test: Trypanosoma cruzi tyrosyl tRNA synthetase (TcYRS) SOP; format: functional; conditions: 30 µM
# [9] = molecular target: Chromo domain-containing protein 1 (Saccharomyces cerevisiae (strain ATCC 204508 / S288c) (Baker's yeast)) (UniProt P32657); test: ScCHD-1 Enzyme Inhibition Assay; format: functional; conditions: 30 µM; also: in the data most compounds retested in dose-response had high values
# Chromo domain-containing protein 1 (Saccharomyces cerevisiae (strain ATCC 204508 / S288c) (Baker's yeast)), sequence (P32657 whole entry, the tested form may be a part): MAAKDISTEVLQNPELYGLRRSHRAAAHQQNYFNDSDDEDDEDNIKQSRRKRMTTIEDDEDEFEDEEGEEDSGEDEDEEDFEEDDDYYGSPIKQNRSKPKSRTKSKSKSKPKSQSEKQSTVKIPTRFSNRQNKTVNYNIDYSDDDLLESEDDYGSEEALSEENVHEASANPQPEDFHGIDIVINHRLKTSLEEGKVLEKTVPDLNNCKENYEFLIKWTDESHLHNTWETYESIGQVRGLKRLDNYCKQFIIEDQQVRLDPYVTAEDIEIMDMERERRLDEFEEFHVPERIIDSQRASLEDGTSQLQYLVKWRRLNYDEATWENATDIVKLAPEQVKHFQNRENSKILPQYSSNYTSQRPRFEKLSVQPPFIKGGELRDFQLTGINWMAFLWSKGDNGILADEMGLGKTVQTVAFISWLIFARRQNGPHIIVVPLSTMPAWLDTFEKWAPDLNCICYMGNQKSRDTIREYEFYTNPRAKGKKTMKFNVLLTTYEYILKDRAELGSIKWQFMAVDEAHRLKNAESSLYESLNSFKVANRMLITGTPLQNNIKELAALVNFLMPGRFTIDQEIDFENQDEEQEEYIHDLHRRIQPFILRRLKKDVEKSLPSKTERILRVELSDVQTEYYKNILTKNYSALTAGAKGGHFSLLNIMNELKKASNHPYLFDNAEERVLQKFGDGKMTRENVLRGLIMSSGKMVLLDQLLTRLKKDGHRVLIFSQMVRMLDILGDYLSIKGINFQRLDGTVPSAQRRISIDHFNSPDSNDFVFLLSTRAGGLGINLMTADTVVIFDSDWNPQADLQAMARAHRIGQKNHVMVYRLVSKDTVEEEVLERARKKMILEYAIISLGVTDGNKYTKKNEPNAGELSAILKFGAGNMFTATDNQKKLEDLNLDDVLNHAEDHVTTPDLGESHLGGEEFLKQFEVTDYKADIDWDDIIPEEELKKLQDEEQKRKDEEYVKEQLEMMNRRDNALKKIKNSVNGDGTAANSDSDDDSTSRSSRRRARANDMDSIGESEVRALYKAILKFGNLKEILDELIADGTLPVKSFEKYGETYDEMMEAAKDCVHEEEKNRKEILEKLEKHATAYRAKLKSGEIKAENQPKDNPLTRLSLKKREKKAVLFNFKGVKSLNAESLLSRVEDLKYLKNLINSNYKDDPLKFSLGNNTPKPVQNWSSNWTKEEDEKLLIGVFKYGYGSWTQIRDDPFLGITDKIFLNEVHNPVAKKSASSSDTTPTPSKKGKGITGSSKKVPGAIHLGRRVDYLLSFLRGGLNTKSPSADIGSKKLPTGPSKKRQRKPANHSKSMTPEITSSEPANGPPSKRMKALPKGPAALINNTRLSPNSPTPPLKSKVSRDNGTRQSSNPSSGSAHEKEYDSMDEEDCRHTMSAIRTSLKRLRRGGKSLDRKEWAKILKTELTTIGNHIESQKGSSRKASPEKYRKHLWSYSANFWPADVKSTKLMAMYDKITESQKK
# Sialic acid-binding Ig-like lectin 9 (Homo sapiens), sequence (Q9Y336 whole entry): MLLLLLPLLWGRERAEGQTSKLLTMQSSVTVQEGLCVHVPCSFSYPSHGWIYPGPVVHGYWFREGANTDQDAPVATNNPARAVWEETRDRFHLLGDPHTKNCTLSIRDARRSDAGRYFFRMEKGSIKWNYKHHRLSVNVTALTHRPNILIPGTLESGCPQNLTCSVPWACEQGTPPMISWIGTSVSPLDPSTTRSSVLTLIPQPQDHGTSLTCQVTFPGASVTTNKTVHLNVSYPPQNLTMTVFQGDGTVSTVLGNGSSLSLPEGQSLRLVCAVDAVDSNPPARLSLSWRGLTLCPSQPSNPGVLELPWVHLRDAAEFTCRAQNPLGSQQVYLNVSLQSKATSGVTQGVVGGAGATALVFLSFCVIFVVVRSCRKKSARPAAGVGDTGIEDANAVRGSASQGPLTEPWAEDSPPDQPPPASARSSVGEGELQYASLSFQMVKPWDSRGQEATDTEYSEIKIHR
# Protein translocase subunit SecA (Escherichia coli (strain K12)), sequence (P10408 whole entry): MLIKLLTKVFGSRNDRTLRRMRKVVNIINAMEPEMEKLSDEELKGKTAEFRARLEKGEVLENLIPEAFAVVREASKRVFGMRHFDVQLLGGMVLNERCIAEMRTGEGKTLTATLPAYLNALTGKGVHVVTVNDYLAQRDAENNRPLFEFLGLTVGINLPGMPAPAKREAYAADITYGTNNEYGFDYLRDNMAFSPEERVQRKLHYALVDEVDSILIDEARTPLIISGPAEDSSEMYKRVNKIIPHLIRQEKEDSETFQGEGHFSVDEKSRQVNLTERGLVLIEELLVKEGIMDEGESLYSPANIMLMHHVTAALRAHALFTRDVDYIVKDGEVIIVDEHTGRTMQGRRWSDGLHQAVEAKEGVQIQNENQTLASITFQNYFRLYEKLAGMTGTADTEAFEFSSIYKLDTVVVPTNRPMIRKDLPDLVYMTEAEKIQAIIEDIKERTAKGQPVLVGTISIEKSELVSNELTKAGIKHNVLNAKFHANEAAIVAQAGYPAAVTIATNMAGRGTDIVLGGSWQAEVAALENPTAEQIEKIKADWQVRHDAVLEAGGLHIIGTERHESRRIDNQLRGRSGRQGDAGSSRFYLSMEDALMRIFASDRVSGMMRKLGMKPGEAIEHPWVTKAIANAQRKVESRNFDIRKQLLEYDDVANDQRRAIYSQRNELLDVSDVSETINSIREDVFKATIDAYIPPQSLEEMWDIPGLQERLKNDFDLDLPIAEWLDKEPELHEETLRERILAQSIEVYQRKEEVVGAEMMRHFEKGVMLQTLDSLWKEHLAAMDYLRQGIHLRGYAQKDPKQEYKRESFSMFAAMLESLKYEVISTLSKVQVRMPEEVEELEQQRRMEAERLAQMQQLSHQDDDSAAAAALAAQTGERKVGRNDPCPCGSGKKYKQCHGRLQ
Structure (SMILES),Percent Effect [1] [%],Percent Effect [2] [%],Percent Effect [3] [%],Percent Effect [4] [%],Percent Effect (Trypanosoma cruzi) [%],Percent Effect [5] [%],Percent Effect [6] [%],Percent Effect (Homo sapiens) [%],Percent Effect [7] [%],Percent Effect [8] [%],Percent Effect [9] [%]
CNS(=O)(=O)Cc1ccc(CNC(=O)c2ccc(C)[nH]c2=O)cc1,-4.48,28.6,-2.88,7.58,6.37,-1.07,5.91,-2.15,10.7,26.8,-6.56
COc1ncc(NC(=O)Nc2cc(C)ccc2OC)cn1,-9.27,15.6,-6.73,-2.77,9.57,0.645,15.3,10.7,3.17,11.5,-7.83
CCc1nc(CN2CCCN(c3nc4ccccc4o3)CC2)no1,7.05,13,-1.96,2.65,-9.14,-13.8,12.2,23.6,4.3,8.64,-0.262
CCc1noc(C)c1C(=O)N1CCCC1Cn1cc(C)cn1 (stereo unspecified),-3.44,15.8,8.82,-9.39,-10.4,0,3.64,-1.17,2.46,1.24,-10.2
CCNC(=O)c1ccoc1CN1c2ccccc2CC1C (stereo unspecified),-3.54,2.74,7.91,9.27,-3.97,2.4,12.4,5.41,4.17,11.1,1.31
COc1ccc(Cl)cc1C(=O)N1CCCC(n2nc(C)nc2C)C1 (stereo unspecified),-3.26,0,9.49,-8.91,-6.33,-3.8,-4.5,16.6,-2.46,-3.8,2.53
O=C1CC2(CCN(CC3CCOC3)CC2)CN1Cc1cc(F)cc(F)c1 (stereo unspecified),-5.41,12.5,-5.76,26.3,4.37,16.3,9.65,-12.9,2.1,10.3,-4.1
Cc1cc(C(=O)N2CCCC2Cn2nc(C)cc2C)on1 (stereo unspecified),-2.76,10.8,-7.13,13.4,3.87,-7.62,4.14,8.42,5.42,18.5,-8.04
COCC(=O)NCc1cccc(Br)c1,-0.913,18.4,-5.98,-7.74,4.89,1.92,11.4,13.3,4.41,19.5,-12.7
O=C(Cn1cc(C(=O)O)ccc1=O)Nc1ccc(Cl)cc1F,-1.04,20,-5.95,0.752,1.38,-4.75,10.7,9.59,7.41,10.3,-12
Cc1cc(C)n(CC2CCCN2C(=O)c2ccc3c(c2)OCO3)n1 (stereo unspecified),-1.47,6.33,1.3,-3.57,2.15,-1.5,8.75,1.15,2.08,2.53,0.284
Cc1ccc2ncnc(N3CCOCC3c3c(C)nn(C)c3C)c2c1 (stereo unspecified),-3.4,5.33,-4.79,3.91,-0.487,-0.521,16,21.1,6.01,8.64,-5.67
CNC(=O)c1cc2c(nc1NCC1CC1)CCN(S(=O)(=O)C1CC1)CC2,-0.616,18.2,3.29,-14.9,-2.86,8.39,9.75,33.1,-1.06,11.5,-8.62
Cc1nc(C)n(CC2CN(c3ncnc4[nH]ccc34)CCO2)n1 (stereo unspecified),-2.48,11.4,24,-0.101,-3.38,-2.37,6,28.6,2.08,12.7,-20.9
O=C(NCc1cccs1)C1CN(C(=O)c2cccs2)CC12CCOCC2 (stereo unspecified),-3.46,8,5.07,1.33,0.193,-43.5,14.4,-4.96,2.08,-312,-2.49
COc1ccc(OC)c(CNCCc2cc(F)cc3c2OCOC3)c1,-5.17,-6.94,-9.7,2.47,4.57,-3.09,7.19,4.72,2.1,2.56,-2.06
